Test results reported in PubChem BioAssay AID1671190 (National Center for Advancing Translational Sciences (NCATS), 2021).
Screen size: about 580,000 compounds; about 6,100 (1.1%) were called active. Another 15% or so got no clear call; they are omitted. The sample holds actives, similar compounds and a random draw of the others, so the mix is not that of the screen. The call rests on the fitted dose curve; in most records, active means well fitted inhibition curve with a large enough effect; inconclusive means small, poorly fitted or top-dose-only effect, or another doubt; inactive means no such curve, though single readings can be large or run the other way.

Target: Polyunsaturated fatty acid lipoxygenase ALOX12 (Homo sapiens) (UniProt P18054)
Test: Primary qHTS assay for inhibitors of human arachidonate 12S-lipoxygenase (ALOX12): Round 2
Conditions: purified 12hLO, xylenol orange hydroperoxide absorbance; series mostly up to 108 µM; activity change, negative = inhibition: at the top concentration
Excerpt: Assay Provider: Theodore R. Holman Ph.D. University of California, Santa Cruz, California Human lipoxygenase 12hLO is a member of the closely related lipoxygenase family of enzymes which catalyze the site-specific oxidation of arachidonic acid to various hormone precursor molecules and as such is a candidate for drug development in a variety of disease areas, such as cancer and inflammation. Inhibition of 12hLO activity was screened by utilizing arachidonic acid as a substrate. The extent of hydroperoxide product formation was measured by a secondary chromogenic reaction in which xylenol orange (XO, Sigma-Aldrich, cat. number 39,818-7) reacts with the ferric ions produced from the reaction between the hydroperoxide and ferrous ions. The Fe (III)-XO complex is characterized with red-shifted absorbance at 560 nm. A purified preparation of human 12hLO was supplied by Dr. Holman laboratory, University of California, Santa Cruz.
PROTOCOL TABLE SEQUENCE No. (e.g., 1, 2, 3, etc.); […] (e.g., Cells, Incubation, Reagent, etc.); VALUE; DESCRIPTION 1; Enzyme; 3 uL; 150 nM 12hLO enzyme solution dispensed in 1536-well Greiner black, clear bottom plates. 2; Compound; 23 nL; compounds and controls were added. 3; Incubate; 15 min; room temperature. 4; Substrate; 1 uL; 40 uM arachidonic acid (final concentration). 5; Incubate; 30 min; room temperature. 6; Reagent; 4 uL; Fe-XO solution was added to each well. 7; Incubation; 30 min; room temperature 8; Detector; absorbance; Read 1 at 405 nm absorbance using ViewLux (Perkin-Elmer) CCD imager. 9; Detector; absorbance; Read 2 at 573 nm absorbance using ViewLux (Perkin-Elmer) CCD imager. NOTES (numbers refer to sequence above) 1; 150 nM 12hLO (final concentration) in buffer solution (25 mM Hepes, 0.01% Triton X-100, pH 7.0) was dispensed in columns 1, 2, 5-48. Column 1 is neutral (100% activity). Buffer only was dispensed in columns 3 and 4 as no enzyme negative controls. The plates were covered with metal lids with gas-exchange holes. 2; Compounds were pin transferred via a Kalypsys Pin Tool (Wako USA) in column 5-48. Control compound was transferred in column 2, titration of nordihydroguaiaretic acid (NDGA, Sigma-Aldrich, N5023) with top concentration of 20 mM in DMSO then 1:3 dilution in duplicate. Dilution factor of 23 nL into 4 uL final assay volume. 3; Covered assay plates were incubated for 15 min at room temperature. 4; Substrate was added to start the reaction; 40 uM arachidonic acid (Sigma-Aldrich, St. Louis, MO) was dispensed throughout the plate. 6; Chromogenic detection reagent solution (divalent iron/xylenol orange, Fe-XO) was added to each well: 200 uM xylenol orange, 300 uM ferrous ammonium sulfate prepared freshly in 50 mM sulfuric acid. 8, 9; Two absorbance readouts were obtained at 405 nm and at 573 nm using a ViewLux high-throughput CCD plate imager (Perkin-Elmer). The 573 to 405 (Read 2 / Read 1) absorbance ratio was used to compute reaction progress.
On the % scale 0 is the no-effect control and ±100 the full control effect; potency means the concentration at half of the fitted maximal effect.

Chain of Polyunsaturated fatty acid lipoxygenase ALOX12 (Homo sapiens) (P18054 whole entry, looked up): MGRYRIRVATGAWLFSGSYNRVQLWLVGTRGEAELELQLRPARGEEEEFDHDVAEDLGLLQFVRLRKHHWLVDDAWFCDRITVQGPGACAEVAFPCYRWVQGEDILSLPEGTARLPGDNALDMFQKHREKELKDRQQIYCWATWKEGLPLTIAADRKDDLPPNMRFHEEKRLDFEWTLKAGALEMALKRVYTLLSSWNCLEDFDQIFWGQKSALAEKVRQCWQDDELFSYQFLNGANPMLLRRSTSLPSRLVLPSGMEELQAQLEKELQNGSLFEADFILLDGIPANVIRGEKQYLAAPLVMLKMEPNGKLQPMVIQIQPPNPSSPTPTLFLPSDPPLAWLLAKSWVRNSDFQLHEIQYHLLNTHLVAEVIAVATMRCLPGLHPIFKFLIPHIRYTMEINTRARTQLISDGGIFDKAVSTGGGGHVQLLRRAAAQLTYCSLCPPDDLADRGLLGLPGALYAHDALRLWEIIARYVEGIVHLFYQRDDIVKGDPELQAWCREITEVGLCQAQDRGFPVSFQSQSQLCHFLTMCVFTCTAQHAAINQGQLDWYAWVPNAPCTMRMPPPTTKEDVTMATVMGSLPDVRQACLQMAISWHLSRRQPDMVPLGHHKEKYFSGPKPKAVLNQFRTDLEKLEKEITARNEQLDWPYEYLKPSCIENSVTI

Activity change, negative = inhibition, inactive:
COc1ccc(C(=O)CSc2n[nH]c(N)n2)cc1 0%
CCc1ccc(N/C(N)=N/c2nc(C)cc(C)n2)cc1 -18.2%
Cc1ccc(-n2c(C3CCN(C(=O)c4ccoc4)CC3)n[nH]c2=O)cc1 54.3%
Cc1nc2nc(CC(=O)NCc3ccccc3)nn2c(C)c1Cc1ccc(Cl)cc1 -9.31%
Cc1ccc(C)c(/C=C/c2nc3ccccc3s2)c1 -17%
COc1ccc2cc(S(=O)(=O)c3ccc(Cl)c(Cl)c3)c(=O)oc2c1 6.23%
COc1ccc2c(C)c(CC(=O)NCCc3ccccc3)c(=O)oc2c1 -30.1%
c1ccc(-c2noc(-c3ccco3)n2)cc1 1.51%
Cc1ccc(C(=O)Nc2cc3c(cc2N2CCCC2)n(C)c(=O)c(=O)n3C)cc1 12.9%
CCOc1ccc(C(=O)Nc2ncc(C)s2)cc1OC -2.76%
CC(C(=O)NC(=O)NC1CCCCC1)n1cnc2c1c(=O)n(C)c(=O)n2C (configuration not stated) -6.16%
CC1=C[C@@H](CNCC(C)C)[C@H](C(C)C)C[C@H]1Cc1nc2c(C)cccc2[nH]1 14.2% [at 176 µM]
COc1cccc(CC(=O)N2CCC3(CC2)N=C(c2ccc(Cl)cc2)NO3)c1 -1.12%
O=C1CSc2ccc(C(=O)Nc3cccc(COC(=O)c4ccc5c(c4)NC(=O)CS5)c3)cc2N1 30.1%
O=C(Nc1ccc(S(=O)(=O)Nc2ncccn2)cc1)c1cncc(Br)c1 -19.6%
O=C(NCCn1c(-c2ccccc2)nc2ccccc21)NCc1ccccc1 1.71%
O=C(CN(Cc1ccccc1)C(=O)c1ccc2c(c1)OCCO2)NCc1ccc2c(c1)OCO2 -24.4%
Cn1c(=O)c2c(ncn2CCC(=O)NCc2ccc(F)cc2)n(C)c1=O 9.96%
COc1cccc(Oc2coc3cc(OC)ccc3c2=O)c1 21.4%
COc1ccc(Nc2nc3ccccc3nc2NS(=O)(=O)c2ccc(OC)cc2)cc1 30.7%
COCCNC(=O)COc1cc(O)c2c(=O)cc(-c3ccccc3)oc2c1 -16.7%
O=C(CN1CCN(S(=O)(=O)c2cccc(Cl)c2)CC1)N1CCCCC1 0%
Cc1ccccc1-c1cc(=O)c2cc(NC(=O)c3ccccc3F)ccc2o1 12.3%
COc1ccc(-c2cc(N3CCN(C(=O)c4cc(OC)cc(OC)c4)CC3)n[nH]2)cc1 55.9%
CC(c1ccc(S(N)(=O)=O)cc1)N(C)C(=O)CCc1ncc(-c2ccc(Cl)cc2)o1 (configuration not stated) -1.85%
C/C(=N\NC(N)=S)c1cccnc1 -6.29%
O=C(c1cn[nH]c1)N1CC2(CN(Cc3cccc(Cl)c3)CC2COc2ccccc2)C1 (configuration not stated) 13.7% [at 176 µM]
Cc1oc(-c2ccccc2)nc1Cn1ncc2ccccc2c1=O -5.85%
O=C(NCc1ccccc1)c1cccc(NC(=O)C2CCCCC2)c1 -2.41%
Cc1oc(-c2ccccc2)nc1CC(=O)N(C)CC(=O)Nc1cccc2ccccc12 -14.7%
CC1=C[C@@H](CN(C)CCc2ccccn2)[C@H](C(C)C)C[C@H]1Cc1nnc(-c2ccccc2F)o1 41.6%
COC(=O)C1CCCCN1S(=O)(=O)c1cc(Cl)ccc1Cl (configuration not stated) 8.51%
Cn1cc(C(=O)N2CCC(C(N)=O)CC2)c2ccccc21 -6.34%
CC1(c2ccccc2)N(Cc2ccc(O)cc2)C(=O)OC12CCN(Cc1ccc(C#N)cc1)CC2 (configuration not stated) -0.847%
C=CCNC(=S)N(CC)CC 24.5%
Fc1ccc(/C=N/N=C/c2ccc(F)cc2F)c(F)c1 61.1%
Cc1ccc(C2CC(=O)C3=C(C2)OC(N)=C(C#N)C32C(=O)Nc3ccccc32)cc1 (configuration not stated) 6.42%
COc1ccc(CCC(=O)N2CCCCCCNC(=O)[C@@H]3CCCC[C@@H]32)cc1 14.2%
Cc1noc(C)c1C(=O)N1CCCC2(Cc3ccccc3CN2C(=O)C2CCCC2)C1 (configuration not stated) 2.72% [at 12.5 µM]
COc1ccc(C)cc1NC(=O)C(C)N1CCN(S(=O)(=O)Cc2ccccc2)CC1 (configuration not stated) 3.46%
COc1cccc(CN2C[C@@H](F)[C@@H](OCc3nc4ccccc4n3C)C2)n1 100% [at 176 µM]
CC(C)CNC(=O)NC1=C(C#N)C(C)(C)Cc2ccccc21 16.7%

Potency, active:
Cc1ccc(NC(=S)NCCc2ccc(Cl)cc2)c(C)c1 35.5 µM
CC(=O)Oc1cccc(N2C(=O)CC(Nc3ccc(N4CCOCC4)cc3)C2=O)c1 (configuration not stated) 35.5 µM
COCCNc1cc(-c2c(C)noc2C)ncn1 39.8 µM
CCc1ccc(C=C2SC(=S)NC2=O)cc1 10.9 µM
Clc1ccccc1CSc1nnc(-c2ccco2)c(-c2ccco2)n1 3.55 µM
FC(F)(F)c1ccccc1-c1cc(NCc2ccccc2)ncn1 15.8 µM
Cc1ccccc1CN1CCCn2nc(C)c(-c3cccnc3N3CCOCC3)c21 28.2 µM
Cc1nc(C)c(-c2csc(NCCc3ccccc3)n2)s1 5.01 µM
O[C@H]1C[C@H](c2ccc(Cl)cc2)N(Cc2cccs2)C[C@@H]1n1cc(C2CC2)nn1 44.7 µM
Cn1c(=O)n(C)c2cc(SCc3ccco3)c(NC(=O)c3ccc(C(C)(C)C)cc3)cc21 8.91 µM
